Assay outcomes (PubChem)
RE007 growth inh: qHTS Assay for Inhibitors of the HIV-1 protein Vpr | AID 651644, 2012 | S. pombe RE007 Vpr strain, BacTiter-Glo ATP luminescence, 24 h | 0.21% of 360,000 active | Potency, µM (top dose mostly 92.2 µM), without a hit: at the highest dose activity change, negative = less growth, hits mostly inhibitors; active means well fitted falling curve with a large enough effect; inconclusive means small, poorly fitted or top-dose-only effect; inactive means no such curve, though single readings can be large or run the other way; further: potency means the concentration at half of the fitted maximal effect; on the % scale 0 is the no-effect control and ±100 the full control effect; nearly all actives have a fitted effect of over 50% in size
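Fission yeast strain RE007, carrying one chromosomally integrated HIV-1 vpr copy, was seeded at OD 0.01 in PMG+AL medium with 23 nL pinned compound. After 24 h at 30 °C and 99% humidity, viability was read by BacTiter-Glo luminescence.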
TbPYK inhibitor: qHTS of Trypanosoma Brucei Inhibitors; TbPYK enzyme, Kinase-Glo Plus ATP luminescence, 45 min; Potency, µM (titrated, usually from 76.8 µM), without a hit: at the highest dose activity, negative = inhibition, most hits filed as inhibitors; 0.12% of 410,000 active; AID 624173, 2012; further: potency means the concentration at half of the fitted maximal effect; on the % scale 0 is the no-effect control and ±100 the full control effect; nearly all actives have a fitted effect of over 50% in size
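Assay buffer: 50 mM TEA pH 7.2, 100 mM KCl, 10 mM MgCl2, 0.05% BSA, 0.01% Tween-20. Pyruvate kinase from T. brucei plus substrate met compound, then ADP (130 uM final). Luminescence was read post 45 min RT.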
Shiga inhibitor: A qHTS for Small Molecule Inhibitors of Shiga Toxin; Vero cells, Shiga toxin protein synthesis inhibition reporter; inhibition, % at 38.7 µM; 9.2% of 290,000 active; AID 2315, 2010; in the data active means inhibition mostly above about 28%, no sharp cut-off; inactive means mostly below about 43%; further: 0% is about no effect
Giardia FBPA inh: qHTS Assay for Inhibitors of Fructose-1,6-bisphosphate Aldolase from Giardia Lamblia; A8B2U2; purified Giardia FBPA; Potency, µM (highest dose often 59.6 µM), for inactives: at the top dose activity, negative = inhibition, usual class: inhibitors; 0.71% of 290,000 active; AID 2451, 2010; further: potency means the concentration at half of the fitted maximal effect; on the % scale 0 is the no-effect control and ±100 the full control effect; nearly all actives have a fitted effect of over 55% in size
Target sequence (A8B2U2 whole entry, looked up): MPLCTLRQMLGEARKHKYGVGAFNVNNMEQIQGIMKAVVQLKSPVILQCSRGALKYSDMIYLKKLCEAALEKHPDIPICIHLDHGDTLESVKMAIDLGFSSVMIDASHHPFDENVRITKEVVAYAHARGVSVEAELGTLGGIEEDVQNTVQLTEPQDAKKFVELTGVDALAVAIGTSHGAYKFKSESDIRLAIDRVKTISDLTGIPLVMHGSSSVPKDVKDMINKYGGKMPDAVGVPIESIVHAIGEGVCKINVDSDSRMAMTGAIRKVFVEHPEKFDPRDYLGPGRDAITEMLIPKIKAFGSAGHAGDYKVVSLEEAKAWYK
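Giardia FBPA (40 nM reagent) was preincubated 10 min at RT with compound (up to 57.5 uM final), then substrate plus GAPDH/TPI/NAD/arsenate coupling system with diaphorase/resazurin was added; resorufin fluorescence (525/598 nm) was read after 20 min.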
LmPK inh: qHTS Assay for Inhibitors of Leishmania Mexicana Pyruvate Kinase (LmPK). Potency, µM (top dose mostly 57.5 µM), for the others: at the highest dose activity change, negative = inhibition, usual class: inhibitors. AID 1721, 2009. 0.37% of 290,000 active. purified LmPK, Kinase-Glo ATP luminescence, 1 h. Q27686; further: potency means the concentration at half of the fitted maximal effect; on the % scale 0 is the no-effect control and ±100 the full control effect
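0.1 nM LmPK, 0.5 mM PEP, 0.1 mM ADP; 50 mM imidazole pH 7.2, 7 mM MgCl2, 50 mM KCl; 1 h RT. Kinase-Glo luminescence readout, normalized to no-enzyme (full inhibition) and uninhibited wells.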
CHX counter: Cycloheximide Counterscreen for Small Molecule Inhibitors of Shiga Toxin; cell reporter, cycloheximide protein synthesis inhibition counterscreen; max response, %; 12% of 300,000 active; AID 2314, 2010; in the data active means max response mostly above about 13%, no sharp cut-off; inactive means mostly below about 14%; further: read at 38.3 µM for the half of the compounds with a filed dose; 0% is about no effect
Numbers without * were called inactive; ? = inconclusive; / = no result shown; [ ] = remark or other dose. This excerpt belongs to a sample that is enriched for hits. Unless noted, the call rests on the fitted dose curve; in most records, active means well fitted curve in the direction sought with a large enough effect; inconclusive means small, poorly fitted or top-dose-only effect, or another doubt; inactive means no such curve, though single readings can be large; an effect the other way counts as inactive or inconclusive.

SMILES | RE007 growth inh | TbPYK inhibitor | Shiga inhibitor | Giardia FBPA inh | LmPK inh | CHX counter
CC(=O)c1sc(NC(=O)COc2ccc(Cl)cc2C)nc1C | 0.0% | 1.1% | 44.2 | 5.7% | -2.8% | 27.8*
CCOc1cccc2sc(NN)nc12 | -14.6% | -11.8% | -13.2 | -22.8% | ? | 0.9
O=C(Cc1cccs1)N/N=C/c1ccccn1 | -12.8% | -1.1% | 39.1* | ? | -0.2% | 27.1*
O=C(c1ccccc1[N+](=O)[O-])N(CCc1ccccc1)Cc1ccccc1 | -3.3% | 4.7% | -7.9 | / | -6.6% | 4.7
COc1ccc(-c2nnc(SCC3CCCO3)n2C)cc1 (stereo not drawn) | -2.5% | -1.8% | 61.5 | 1.6% | 1.3% | 37.8*
Cc1ccc(N=Nc2ccc(C)cc2NC(=O)Nc2ccccc2F)cc1 | -10.8% | 1.8% | 33.8 | -6.9% | -2.8% | 46.2*
CSc1nc2ccccc2s1 | 2.7% | -6.4% | 3.6 | 1.6% | 0.1% | 0.3
COc1cccc(N2CC(NC(=O)Cc3cccs3)CC2=O)c1 (stereo not drawn) | / | 2.4% | / | / | / | /
Cc1ccc(OCc2cc(C(=O)N(C)Cc3cnn(-c4ccccc4C)c3)no2)cn1 | 0.3% | -1.1% | 34.9 | / | 2.9% | 20.0*
COC(=O)c1cccc(NC(=O)c2cnoc2C)c1 | -25.2% | 0.2% | 52.0* | -0.6% | -0.8% | 27.6*
Nc1ncnc2c1c(I)cn2C1OC(CO)C(O)C1O (stereo not drawn) | / | / | / | 0.6% | / | /
Cc1ccccc1C(=O)Nc1nnc(SC(C)C)s1 | -6.5% | -2.7% | 77.8 | -1.1% | -14.2% | 30.4*
Cc1c(C(=O)N2CCc3ccccc3C2)sc2nc(-c3ccccc3)cn12 | 12.8% | 0.8% | 45.2* | -3.6% | 2.8% | 27.3*
Cc1ccc(OCC(=O)Nc2ccccc2C(=O)OCc2cc(=O)n3c(C)csc3n2)cc1 | / | -9.0% | / | / | / | /
CCCCCCC1=Cc2cc(OC)c(OC)cc2C(C2(C(=O)OCC)CCCC2=O)O1 (stereo not drawn) | / | / | / | 2.4%[12.9 µM] | / | /
CCc1ccc(-n2nc(CO)c(C(=O)NCc3ccccc3Cl)n2)cc1 | / | 1.3% | / | / | / | /
COc1ccc(Cc2nc3ccc(C(=O)N(C)CCCN4CCOCC4)cc3o2)cc1 | 7.3% | -9.6% | -2.1 | / | -3.3% | -1.5
CCCn1c(O)c(N=NC(=O)c2ccco2)c2ccccc21 | -12.4% | 0.6% | 52.8* | ? | -4.3% | 7.9
COc1ccccc1NC(=O)C1CCC(CNS(=O)(=O)c2ccc3c(c2)CC(C)N3C(C)=O)CC1 (stereo not drawn) | / | -4.9% | / | / | / | /
COCCNc1oc(-c2ccc(OC)cc2)nc1C#N | / | -2.8% | / | / | / | /
Cc1ccc(NC(=O)CSc2c3c(nc4ccccc24)CCCC3)cc1F | / | -5.7% | / | / | / | /
CC(C)[C@@H](CC(=O)N[C@@H]1CCCC[C@H]1C(=O)N[C@H](CC(=O)N[C@@H](CCC(=O)O)CC(=O)O)Cc1c[nH]c2ccccc12)NC(=O)C[C@H](CO)NC(=O)[C@@H]1CCCC[C@H]1N | / | / | / | -20.0% | / | /
COc1ccc(S(=O)(=O)N2CCCc3ccccc32)cc1[N+](=O)[O-] | 15.2% | -1.1% | -7.5 | 6.8% | 0.4% | -5.1
Cc1cccc(NC(=O)c2cn(-c3ccccc3)nc2-c2ccccc2)c1C | / | -3.3% | / | / | / | /
Cc1ccc(C)c(OCC(=O)NNC(=O)C2CC2)c1 | 12.9% | -11.2% | -25.2 | / | -8.3% | -2.6
CCOC(=O)C1(Cc2cccc(OC)c2)CCCN(Cc2cnn(C)c2)C1 (stereo not drawn) | -7.5% | 0.6% | -9.6 | -0.7% | 4.9% | 0.9
CC(=O)c1ccc(Oc2ncnc3sccc23)cc1 | 5.4% | -1.5% | 79.5* | 2.3% | 0.2% | 48.1*
CCCCNC(=O)c1cc(-c2ccc(OC)cc2)nc2n[nH]c(-c3cccc([N+](=O)[O-])c3)c12 | / | -10.8% | / | / | / | /
O=c1[nH]c2ccc(S(=O)(=O)N3CCN(S(=O)(=O)c4ccc5c(c4)OCCO5)CC3)cc2[nH]c1=O | / | / | -4.2 | / | / | -7.3
